# Legend:
# [1] = molecular target: Platelet-derived growth factor receptor beta (Homo sapiens) (UniProt P09619); conditions: at 0.1 µM
# [2] = molecular target: Platelet-derived growth factor receptor beta (Homo sapiens) (UniProt P09619); conditions: at 1 µM
# [3] = molecular target: Tyrosine-protein kinase FRK (Homo sapiens) (UniProt P42685); conditions: at 0.1 µM
# [4] = molecular target: Tyrosine-protein kinase FRK (Homo sapiens) (UniProt P42685); conditions: at 1 µM
# [5] = molecular target: Protein-tyrosine kinase 2-beta (Homo sapiens) (UniProt Q14289); conditions: at 0.1 µM
# [6] = molecular target: Protein-tyrosine kinase 2-beta (Homo sapiens) (UniProt Q14289); conditions: at 1 µM
# [7] = molecular target: Proto-oncogene tyrosine-protein kinase receptor Ret (Homo sapiens) (UniProt P07949); conditions: at 0.1 µM
# Proto-oncogene tyrosine-protein kinase receptor Ret (Homo sapiens), sequence (P07949 whole entry): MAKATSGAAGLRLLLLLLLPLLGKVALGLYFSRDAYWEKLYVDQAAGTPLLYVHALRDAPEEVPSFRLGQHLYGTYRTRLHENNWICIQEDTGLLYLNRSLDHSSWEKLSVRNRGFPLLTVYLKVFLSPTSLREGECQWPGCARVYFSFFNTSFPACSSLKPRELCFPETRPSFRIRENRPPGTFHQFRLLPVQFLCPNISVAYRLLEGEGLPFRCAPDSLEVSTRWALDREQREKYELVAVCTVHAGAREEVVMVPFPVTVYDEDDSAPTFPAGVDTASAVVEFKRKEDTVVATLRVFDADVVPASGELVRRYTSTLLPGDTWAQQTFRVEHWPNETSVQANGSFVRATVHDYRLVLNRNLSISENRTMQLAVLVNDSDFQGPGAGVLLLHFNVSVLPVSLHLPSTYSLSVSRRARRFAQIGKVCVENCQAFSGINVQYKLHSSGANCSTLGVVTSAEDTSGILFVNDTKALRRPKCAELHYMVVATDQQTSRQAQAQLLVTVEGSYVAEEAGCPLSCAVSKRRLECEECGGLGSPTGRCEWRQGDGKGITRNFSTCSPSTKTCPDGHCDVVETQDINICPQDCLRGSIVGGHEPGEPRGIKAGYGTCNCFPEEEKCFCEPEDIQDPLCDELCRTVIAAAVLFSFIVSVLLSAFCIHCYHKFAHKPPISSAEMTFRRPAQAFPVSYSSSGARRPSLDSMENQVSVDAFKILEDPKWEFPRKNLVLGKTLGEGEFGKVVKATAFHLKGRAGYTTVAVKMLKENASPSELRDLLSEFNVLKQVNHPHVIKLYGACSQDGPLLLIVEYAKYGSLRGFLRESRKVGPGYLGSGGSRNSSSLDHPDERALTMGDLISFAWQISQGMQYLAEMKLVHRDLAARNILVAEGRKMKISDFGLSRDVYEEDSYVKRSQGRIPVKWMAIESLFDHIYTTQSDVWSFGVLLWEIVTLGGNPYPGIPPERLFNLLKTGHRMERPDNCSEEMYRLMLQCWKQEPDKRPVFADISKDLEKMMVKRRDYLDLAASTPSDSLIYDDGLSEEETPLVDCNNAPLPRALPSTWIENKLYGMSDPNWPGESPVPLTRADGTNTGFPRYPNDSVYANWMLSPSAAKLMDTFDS
# [8] = molecular target: Proto-oncogene tyrosine-protein kinase receptor Ret (Homo sapiens) (UniProt P07949); conditions: at 1 µM
# [9] = tested on: Proto-oncogene tyrosine-protein kinase receptor Ret (Homo sapiens), P07949 [V804L]; conditions: at 0.1 µM
# Proto-oncogene tyrosine-protein kinase receptor Ret (Homo sapiens), P07949 [V804L], sequence (P07949 whole entry V804L): as the sequence (P07949 whole entry) above, with V804L counted along it
# [10] = tested on: Proto-oncogene tyrosine-protein kinase receptor Ret (Homo sapiens), P07949 [V804L]; conditions: at 1 µM
# [11] = tested on: Proto-oncogene tyrosine-protein kinase receptor Ret (Homo sapiens), P07949 [Y791F]; conditions: at 0.1 µM
# [12] = tested on: Proto-oncogene tyrosine-protein kinase receptor Ret (Homo sapiens), P07949 [Y791F]; conditions: at 1 µM
# [13] = molecular target: Macrophage-stimulating protein receptor (Homo sapiens) (UniProt Q04912); conditions: at 0.1 µM
# [14] = molecular target: Macrophage-stimulating protein receptor (Homo sapiens) (UniProt Q04912); conditions: at 1 µM
# [15] = molecular target: Proto-oncogene tyrosine-protein kinase ROS (Homo sapiens) (UniProt P08922); conditions: at 0.1 µM
# [16] = molecular target: Proto-oncogene tyrosine-protein kinase ROS (Homo sapiens) (UniProt P08922); conditions: at 1 µM
# [17] = molecular target: Proto-oncogene tyrosine-protein kinase Src (Homo sapiens) (UniProt P12931); conditions: at 0.1 µM
# Proto-oncogene tyrosine-protein kinase Src (Homo sapiens), sequence (P12931 2-536 limits assumed): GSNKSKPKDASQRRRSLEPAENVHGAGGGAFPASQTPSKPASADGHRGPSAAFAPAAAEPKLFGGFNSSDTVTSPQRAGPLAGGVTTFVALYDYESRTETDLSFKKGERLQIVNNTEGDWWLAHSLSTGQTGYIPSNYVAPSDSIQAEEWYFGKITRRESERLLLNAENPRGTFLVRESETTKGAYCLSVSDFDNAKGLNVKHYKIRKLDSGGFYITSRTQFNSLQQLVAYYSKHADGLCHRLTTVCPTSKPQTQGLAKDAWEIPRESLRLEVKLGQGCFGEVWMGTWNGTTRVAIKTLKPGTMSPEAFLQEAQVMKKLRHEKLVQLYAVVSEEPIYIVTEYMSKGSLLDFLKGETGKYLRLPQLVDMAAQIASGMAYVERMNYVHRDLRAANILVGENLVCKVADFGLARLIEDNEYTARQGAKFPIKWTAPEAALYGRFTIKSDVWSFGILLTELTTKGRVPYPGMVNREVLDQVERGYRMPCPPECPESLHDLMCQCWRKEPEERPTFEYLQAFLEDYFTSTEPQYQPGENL
# [18] = molecular target: Proto-oncogene tyrosine-protein kinase Src (Homo sapiens) (UniProt P12931); conditions: at 1 µM
# [19] = molecular target: Tyrosine-protein kinase Srms (Homo sapiens) (UniProt Q9H3Y6); conditions: at 0.1 µM
# Tyrosine-protein kinase Srms (Homo sapiens), sequence (Q9H3Y6 whole entry): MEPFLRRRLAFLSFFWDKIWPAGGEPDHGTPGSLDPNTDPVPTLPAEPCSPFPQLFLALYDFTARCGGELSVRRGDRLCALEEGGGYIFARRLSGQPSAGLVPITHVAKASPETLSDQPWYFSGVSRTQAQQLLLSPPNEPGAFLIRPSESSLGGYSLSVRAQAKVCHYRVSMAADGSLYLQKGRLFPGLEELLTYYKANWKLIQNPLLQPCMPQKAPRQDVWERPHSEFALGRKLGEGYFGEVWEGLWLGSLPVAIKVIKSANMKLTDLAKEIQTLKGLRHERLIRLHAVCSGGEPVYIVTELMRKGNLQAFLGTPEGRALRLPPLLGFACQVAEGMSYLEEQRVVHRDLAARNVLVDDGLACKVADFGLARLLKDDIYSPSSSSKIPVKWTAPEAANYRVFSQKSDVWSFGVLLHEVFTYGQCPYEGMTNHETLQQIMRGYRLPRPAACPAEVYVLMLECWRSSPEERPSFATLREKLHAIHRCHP
# [20] = molecular target: Tyrosine-protein kinase Srms (Homo sapiens) (UniProt Q9H3Y6); conditions: at 1 µM
# [21] = molecular target: Tyrosine-protein kinase SYK (Homo sapiens) (UniProt P43405); conditions: at 0.1 µM
# [22] = molecular target: Tyrosine-protein kinase SYK (Homo sapiens) (UniProt P43405); conditions: at 1 µM
# [23] = molecular target: Tyrosine-protein kinase Tec (Homo sapiens) (UniProt P42680); conditions: at 0.1 µM
# [24] = molecular target: Tyrosine-protein kinase Tec (Homo sapiens) (UniProt P42680); conditions: at 1 µM
# [25] = molecular target: Angiopoietin-1 receptor (Homo sapiens) (UniProt Q02763); conditions: at 0.1 µM
# [26] = molecular target: Angiopoietin-1 receptor (Homo sapiens) (UniProt Q02763); conditions: at 1 µM
# [27] = molecular target: Non-receptor tyrosine-protein kinase TNK1 (Homo sapiens) (UniProt Q13470); conditions: at 0.1 µM
# [28] = molecular target: Non-receptor tyrosine-protein kinase TNK1 (Homo sapiens) (UniProt Q13470); conditions: at 1 µM
# [29] = molecular target: Activated CDC42 kinase 1 (Homo sapiens) (UniProt Q07912); conditions: at 0.1 µM
# Activated CDC42 kinase 1 (Homo sapiens), sequence (Q07912 whole entry, looked up): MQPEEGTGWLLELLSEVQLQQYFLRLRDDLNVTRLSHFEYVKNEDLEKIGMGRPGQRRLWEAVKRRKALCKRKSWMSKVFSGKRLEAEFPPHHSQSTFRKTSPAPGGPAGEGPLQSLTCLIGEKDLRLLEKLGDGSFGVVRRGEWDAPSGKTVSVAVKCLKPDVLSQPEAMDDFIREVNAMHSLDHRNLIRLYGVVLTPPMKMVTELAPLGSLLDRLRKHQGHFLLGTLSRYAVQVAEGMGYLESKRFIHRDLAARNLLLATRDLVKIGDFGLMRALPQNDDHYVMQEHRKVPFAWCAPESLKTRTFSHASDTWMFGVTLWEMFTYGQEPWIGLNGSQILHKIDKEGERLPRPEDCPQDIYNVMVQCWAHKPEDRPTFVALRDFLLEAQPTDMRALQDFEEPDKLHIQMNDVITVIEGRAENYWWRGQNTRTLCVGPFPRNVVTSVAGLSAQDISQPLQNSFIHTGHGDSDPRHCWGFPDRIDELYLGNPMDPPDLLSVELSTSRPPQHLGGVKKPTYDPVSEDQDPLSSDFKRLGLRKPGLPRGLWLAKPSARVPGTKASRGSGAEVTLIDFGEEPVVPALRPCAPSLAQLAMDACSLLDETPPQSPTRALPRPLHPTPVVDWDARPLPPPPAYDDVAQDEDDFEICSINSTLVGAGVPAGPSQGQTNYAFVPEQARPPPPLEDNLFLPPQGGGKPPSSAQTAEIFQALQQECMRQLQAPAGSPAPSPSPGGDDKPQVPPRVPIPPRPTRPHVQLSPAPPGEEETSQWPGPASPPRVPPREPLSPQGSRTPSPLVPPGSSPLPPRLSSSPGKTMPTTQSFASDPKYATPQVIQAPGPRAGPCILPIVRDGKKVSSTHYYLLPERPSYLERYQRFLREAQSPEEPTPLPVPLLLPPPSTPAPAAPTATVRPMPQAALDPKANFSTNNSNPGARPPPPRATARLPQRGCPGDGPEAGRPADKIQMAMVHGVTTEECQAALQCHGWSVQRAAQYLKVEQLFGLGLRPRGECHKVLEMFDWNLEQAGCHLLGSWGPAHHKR
# [30] = molecular target: Activated CDC42 kinase 1 (Homo sapiens) (UniProt Q07912); conditions: at 1 µM
# [31] = molecular target: High affinity nerve growth factor receptor (Homo sapiens) (UniProt P04629); conditions: at 0.1 µM
# [32] = molecular target: High affinity nerve growth factor receptor (Homo sapiens) (UniProt P04629); conditions: at 1 µM
# [33] = molecular target: BDNF/NT-3 growth factors receptor (Homo sapiens) (UniProt Q16620); conditions: at 0.1 µM
# [34] = molecular target: BDNF/NT-3 growth factors receptor (Homo sapiens) (UniProt Q16620); conditions: at 1 µM
# [35] = molecular target: NT-3 growth factor receptor (Homo sapiens) (UniProt Q16288); conditions: at 0.1 µM
# [36] = molecular target: NT-3 growth factor receptor (Homo sapiens) (UniProt Q16288); conditions: at 1 µM
# [37] = molecular target: Tyrosine-protein kinase TXK (Homo sapiens) (UniProt P42681); conditions: at 0.1 µM
# [38] = molecular target: Tyrosine-protein kinase TXK (Homo sapiens) (UniProt P42681); conditions: at 1 µM
# [39] = molecular target: Non-receptor tyrosine-protein kinase TYK2 (Homo sapiens) (UniProt P29597); conditions: at 0.1 µM;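 also: each value is a mean of the inhibition readings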
# [40] = molecular target: Dual specificity protein kinase TTK (Homo sapiens) (UniProt P33981); conditions: at 1 µM;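 also: reported figures are mean TTK inhibition at 1 µM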
# [41] = molecular target: Aurora kinase A (Homo sapiens) (UniProt O14965); conditions: at 0.1 µM
# Aurora kinase A (Homo sapiens), sequence (O14965 whole entry): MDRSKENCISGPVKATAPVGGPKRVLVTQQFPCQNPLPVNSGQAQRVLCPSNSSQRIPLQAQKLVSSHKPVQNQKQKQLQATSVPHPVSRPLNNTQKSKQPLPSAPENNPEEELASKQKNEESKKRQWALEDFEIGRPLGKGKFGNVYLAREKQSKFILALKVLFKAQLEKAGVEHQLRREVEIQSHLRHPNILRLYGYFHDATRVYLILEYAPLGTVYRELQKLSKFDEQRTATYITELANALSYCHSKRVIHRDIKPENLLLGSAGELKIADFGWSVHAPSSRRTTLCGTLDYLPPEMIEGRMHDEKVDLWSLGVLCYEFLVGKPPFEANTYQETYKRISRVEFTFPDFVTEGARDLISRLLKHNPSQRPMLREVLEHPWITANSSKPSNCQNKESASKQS
# [42] = molecular target: Aurora kinase A (Homo sapiens) (UniProt O14965); conditions: at 1 µM
# [43] = molecular target: Aurora kinase B (Homo sapiens) (UniProt Q96GD4); conditions: at 0.1 µM
# [44] = molecular target: Aurora kinase B (Homo sapiens) (UniProt Q96GD4); conditions: at 1 µM
# [45] = molecular target: Aurora kinase C (Homo sapiens) (UniProt Q9UQB9); conditions: at 0.1 µM
# Aurora kinase C (Homo sapiens), sequence (Q9UQB9 whole entry): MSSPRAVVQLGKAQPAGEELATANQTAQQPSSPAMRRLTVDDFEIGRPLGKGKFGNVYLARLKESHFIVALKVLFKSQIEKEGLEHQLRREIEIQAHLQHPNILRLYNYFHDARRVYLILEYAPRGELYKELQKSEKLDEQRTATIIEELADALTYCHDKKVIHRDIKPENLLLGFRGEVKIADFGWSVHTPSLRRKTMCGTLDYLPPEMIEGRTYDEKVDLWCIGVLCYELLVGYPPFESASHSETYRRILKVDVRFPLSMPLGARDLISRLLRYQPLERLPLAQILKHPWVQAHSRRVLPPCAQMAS
# [46] = molecular target: Aurora kinase C (Homo sapiens) (UniProt Q9UQB9); conditions: at 1 µM
# [47] = molecular target: Serine/threonine-protein kinase 10 (Homo sapiens) (UniProt O94804); conditions: at 0.1 µM
# [48] = molecular target: Serine/threonine-protein kinase 10 (Homo sapiens) (UniProt O94804); conditions: at 1 µM
# [49] = molecular target: Mitogen-activated protein kinase kinase kinase kinase 2 (Homo sapiens) (UniProt Q12851); conditions: at 0.1 µM
# [50] = molecular target: Mitogen-activated protein kinase kinase kinase kinase 2 (Homo sapiens) (UniProt Q12851); conditions: at 1 µM
# [51] = molecular target: Mitogen-activated protein kinase kinase kinase kinase 4 (Homo sapiens) (UniProt O95819); conditions: at 0.1 µM
# [52] = molecular target: Mitogen-activated protein kinase kinase kinase kinase 4 (Homo sapiens) (UniProt O95819); conditions: at 1 µM
# [53] = molecular target: Dual specificity mitogen-activated protein kinase kinase 1 (Homo sapiens) (UniProt Q02750); conditions: at 0.1 µM
# [54] = molecular target: Dual specificity mitogen-activated protein kinase kinase 1 (Homo sapiens) (UniProt Q02750); conditions: at 1 µM
# [55] = molecular target: Misshapen-like kinase 1 (Homo sapiens) (UniProt Q8N4C8); conditions: at 0.1 µM
# [56] = molecular target: Misshapen-like kinase 1 (Homo sapiens) (UniProt Q8N4C8); conditions: at 1 µM
smiles,measurement,setting,value
CNC(=O)Oc1cc(C)c(/C=C/c2cncc(C(=O)NC)c2)c(C)c1,inhibition,[1],8.91%
same,inhibition,[2],49.7%
same,inhibition,[3],2.61%
same,inhibition,[4],13.1%
same,inhibition,[5],10.7%
same,inhibition,[6],6.54%
same,inhibition,[7],-1.48%
same,inhibition,[8],2.54%
same,inhibition,[9],2.06%
same,inhibition,[10],3.32%
same,inhibition,[11],2.2%
same,inhibition,[12],2.71%
same,inhibition,[13],-0.85%
same,inhibition,[14],4.22%
same,inhibition,[15],9.53%
same,inhibition,[16],13.7%
same,inhibition,[17],5.94%
same,inhibition,[18],49.2%
same,inhibition,[19],4.13%
same,inhibition,[20],19.3%
same,inhibition,[21],-1.41%
same,inhibition,[22],-0.86%
same,inhibition,[23],8.66%
same,inhibition,[24],39.1%
same,inhibition,[25],-0.08%
same,inhibition,[26],3.57%
same,inhibition,[27],1.27%
same,inhibition,[28],14.6%
same,inhibition,[29],0.99%
same,inhibition,[30],6.77%
same,inhibition,[31],1.04%
same,inhibition,[32],-0.56%
same,inhibition,[33],1.03%
same,inhibition,[34],0.99%
same,inhibition,[35],-0.56%
same,inhibition,[36],2.73%
same,inhibition,[37],13.4%
same,inhibition,[38],34.7%
same,inhibition,[39],-4.14%
same,inhibition,[40],8.09%
same,inhibition,[41],2.77%
same,inhibition,[42],4.58%
same,inhibition,[43],0.2%
same,inhibition,[44],1.25%
same,inhibition,[45],0.65%
same,inhibition,[46],9.48%
same,inhibition,[47],5.93%
same,inhibition,[48],16.9%
same,inhibition,[49],0.92%
same,inhibition,[50],5.49%
same,inhibition,[51],3.12%
same,inhibition,[52],8.96%
same,inhibition,[53],2.97%
same,inhibition,[54],4.15%
same,inhibition,[55],3.2%
same,inhibition,[56],7.01%

# Source: ChEMBL document CHEMBL1961873, “Compounds: GSK PKIS; Assays: Nanosyn kinase panel” (2012)
